We go through ten compounds from PubChem BioAssay AID1508601 (ICCB-Longwood Screening Facility, Harvard Medical School, 2020).

Out of some 5,700 compounds screened, about 85 (1%) were called active. The sample holds actives, similar compounds and a random draw of the others, so the mix is not that of the screen. Rule as the data show it: active = p53-positive nuclei above about 36% (passing the limit was not always enough); inactive = the rest.

A short description of assay [1]: p53 stabilisation in HPV-positive human cells, imaging, p53-positive nuclei imaging, 24 h, 48 h (AID 1508601). The conditions noted are these: 24/48 h.
For assay [2], the target named is Cellular tumor antigen p53 (Homo sapiens) (UniProt P04637). Described as above. The conditions noted are these: 24/48 h, stronger effect = higher value.
Cellular tumor antigen p53 (Homo sapiens), sequence (P04637 whole entry, looked up): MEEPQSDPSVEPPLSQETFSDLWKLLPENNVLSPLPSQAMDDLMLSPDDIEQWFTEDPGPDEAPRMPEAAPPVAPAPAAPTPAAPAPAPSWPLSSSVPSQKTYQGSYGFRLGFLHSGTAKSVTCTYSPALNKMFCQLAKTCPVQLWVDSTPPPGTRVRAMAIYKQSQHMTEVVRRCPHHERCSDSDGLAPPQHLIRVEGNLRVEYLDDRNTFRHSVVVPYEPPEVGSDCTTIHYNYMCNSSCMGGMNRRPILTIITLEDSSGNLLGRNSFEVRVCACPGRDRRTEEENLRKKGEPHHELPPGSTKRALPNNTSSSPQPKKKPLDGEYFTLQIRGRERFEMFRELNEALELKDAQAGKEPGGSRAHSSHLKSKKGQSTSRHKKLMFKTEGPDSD
Where [3] appears, read: measured here: cell number at 24 h, concentration not given here.
The mark [4] stands for this setting: measured here: cell number at 48 h, concentration not given here.
The mark [5] stands for this setting: measured here: p53 positive nuclei at 24 h, concentration not given here.
Setting [6] is: measured here: cell number at 24 h, Library stock concentration: 10 mM.
Where [7] appears, read: measured here: cell number at 48 h, Library stock concentration: 10 mM.
Where [8] appears, read: Library stock concentration: 10 mM.
The mark [9] stands for this setting: measured here: p53 positive nuclei at 24 h, Library stock concentration: 10 mM.
[10] abbreviates: measured here: cell number at 24 h, Library stock concentration: 3.33 mM.
Where [11] appears, read: measured here: cell number at 48 h, Library stock concentration: 3.33 mM.
Setting [12] is: Library stock concentration: 3.33 mM.
Where [13] appears, read: measured here: p53 positive nuclei at 24 h, Library stock concentration: 3.33 mM.
Where [14] appears, read: measured here: cell number at 24 h, Library stock concentration: 500 nM.
Where [15] appears, read: measured here: cell number at 24 h, Library stock concentration: 1.5 uM.
The mark [16] stands for this setting: measured here: cell number at 24 h, Library stock concentration: 4.6 uM.
The mark [17] stands for this setting: measured here: cell number at 24 h, Library stock concentration: 13.7 uM.
[18] abbreviates: measured here: cell number at 24 h, Library stock concentration: 41 uM.
The mark [19] stands for this setting: measured here: cell number at 24 h, Library stock concentration: 123 uM.
The mark [20] stands for this setting: measured here: cell number at 24 h, Library stock concentration: 370 uM.
Setting [21] is: measured here: cell number at 24 h, Library stock concentration: 1.111 mM.
[22] abbreviates: measured here: cell number at 24 h, Library stock concentration: 3.333 mM.
Where [23] appears, read: measured here: cell number at 48 h, Library stock concentration: 500 nM.
[24] abbreviates: measured here: cell number at 48 h, Library stock concentration: 1.5 uM.
[25] abbreviates: measured here: cell number at 48 h, Library stock concentration: 4.6 uM.
The mark [26] stands for this setting: measured here: cell number at 48 h, Library stock concentration: 13.7 uM.
Where [27] appears, read: measured here: cell number at 48 h, Library stock concentration: 41 uM.
Setting [28] is: measured here: cell number at 48 h, Library stock concentration: 123 uM.
Where [29] appears, read: measured here: cell number at 48 h, Library stock concentration: 370 uM.
[30] abbreviates: measured here: cell number at 48 h, Library stock concentration: 1.111 mM.
Setting [31] is: measured here: cell number at 48 h, Library stock concentration: 3.333 mM.
[32] abbreviates: Library stock concentration: 500 nM.
[33] abbreviates: Library stock concentration: 1.5 uM.
The mark [34] stands for this setting: Library stock concentration: 4.6 uM.
[35] abbreviates: Library stock concentration: 13.7 uM.
[36] abbreviates: Library stock concentration: 41 uM.
Where [37] appears, read: Library stock concentration: 123 uM.
Where [38] appears, read: Library stock concentration: 370 uM.
Setting [39] is: Library stock concentration: 1.111 mM.
Where [40] appears, read: Library stock concentration: 3.333 mM.
[41] abbreviates: measured here: p53 positive nuclei at 24 h, Library stock concentration: 500 nM.
[42] abbreviates: measured here: p53 positive nuclei at 24 h, Library stock concentration: 1.5 uM.
Where [43] appears, read: measured here: p53 positive nuclei at 24 h, Library stock concentration: 4.6 uM.
Setting [44] is: measured here: p53 positive nuclei at 24 h, Library stock concentration: 13.7 uM.
Where [45] appears, read: measured here: p53 positive nuclei at 24 h, Library stock concentration: 41 uM.
Setting [46] is: measured here: p53 positive nuclei at 24 h, Library stock concentration: 123 uM.
Setting [47] is: measured here: p53 positive nuclei at 24 h, Library stock concentration: 370 uM.
Setting [48] is: measured here: p53 positive nuclei at 24 h, Library stock concentration: 1.111 mM.
Where [49] appears, read: measured here: p53 positive nuclei at 24 h, Library stock concentration: 3.333 mM.

For the compound `CCCCC[C@H](O)/C=C/[C@H]1[C@H](O)CC(=O)[C@@H]1C/C=C\CCCC(=O)Oc1ccc(NC(C)=O)cc1`, the nuclei count, normalised in assay [1] (setting [3]) was 106%; in assay [1] (setting [4]), 115%. Moreover, the p53-positive nuclei, normalised is -0.0787% (inactive) in assay [2] (concentration not given here) and -0.118% in assay [2] (setting [5]).

Consider `CCCCCCCCCC(=O)CC(=O)N[C@H]1CCOC1=O`, for which the values for the nuclei count, normalised in assay [1] (setting [3]) and in assay [1] (setting [4]) were 107% and 108%, respectively. Further, the results for the p53-positive nuclei, normalised in assay [2] (concentration not given here) and in assay [2] (setting [5]) were 0.0451% (inactive) and -0.0502%, respectively.

With `CC1CCNC(=O)c2cc3ccc(C(=O)Nc4nc5ccccc5n4CCCN(C)C)cc3n21` (configuration not stated), the nuclei count, normalised in assay [1] (measured here: cell number at 24 h, Library stock concentration: 80 uM) came out at 112%; in assay [1] (measured here: cell number at 24 h, Library stock concentration: 400 uM), 107%; in assay [1] (measured here: cell number at 24 h, Library stock concentration: 2 mM), 107%; in assay [1] (setting [6]), 106%; in assay [1] (measured here: cell number at 48 h, Library stock concentration: 80 uM), 115%; in assay [1] (measured here: cell number at 48 h, Library stock concentration: 400 uM) it was 113%. Besides, the nuclei count, normalised in assay [1] (measured here: cell number at 48 h, Library stock concentration: 2 mM) was determined as 111%; in assay [1] (setting [7]) it was 119%. For the same compound, the p53-positive nuclei, normalised was -0.131% (inactive) in assay [2] (Library stock concentration: 80 uM); -0.0944% (inactive) in assay [2] (Library stock concentration: 400 uM); 0.0714% (inactive) in assay [2] (Library stock concentration: 2 mM); -0.134% (inactive) in assay [2] (setting [8]); -0.0686% in assay [2] (measured here: p53 positive nuclei at 24 h, Library stock concentration: 80 uM); 0.0741% in assay [2] (measured here: p53 positive nuclei at 24 h, Library stock concentration: 400 uM). In addition, the p53-positive nuclei, normalised in assay [2] (measured here: p53 positive nuclei at 24 h, Library stock concentration: 2 mM) is -0.156%; in assay [2] (setting [9]), -0.111%.

Take `Cn1ncc(NC(=O)CCc2cn3ccccc3n2)n1`: the nuclei count, normalised is 84.4% in assay [1] (setting [3]) and 90.1% in assay [1] (setting [4]). The p53-positive nuclei, normalised in assay [2] (concentration not given here) was -0.189% (inactive); in assay [2] (setting [5]) it was -0.142%.

On to `O=C(O)c1ccccc1`, for which the nuclei count, normalised turned out to be 99.7% in assay [1] (setting [10]) and 99.1% in assay [1] (setting [11]). The p53-positive nuclei, normalised is -0.166% (inactive) in assay [2] (setting [12]) and -0.28% in assay [2] (setting [13]).

Turning to `O=C(O)CCNC(=O)c1ccccc1`, the nuclei count, normalised in assay [1] (setting [10]) turned out to be 113%; in assay [1] (setting [3]), 110%; in assay [1] (setting [11]) it was 105%; in assay [1] (setting [4]), 110%. Further, the p53-positive nuclei, normalised is 0.0364% (inactive) in assay [2] (setting [12]), 0.0211% (inactive) in assay [2] (concentration not given here), -0.327% in assay [2] (setting [13]) and -0.211% in assay [2] (setting [5]).

For `CN(NC(=O)CC(=O)NN(C)C(=S)c1ccccc1)C(=S)c1ccccc1`, the nuclei count, normalised is 98.9% in assay [1] (setting [14]); 108% in assay [1] (setting [15]); 110% in assay [1] (setting [16]); 111% in assay [1] (setting [17]); 94.3% in assay [1] (setting [18]); 64.8% in assay [1] (setting [19]). The nuclei count, normalised in assay [1] (setting [20]) was 60.9%; in assay [1] (setting [21]) it was 60.4%; in assay [1] (setting [10]), 51.3%; in assay [1] (setting [22]) it was 54.8%; in assay [1] (setting [6]), 54.4%; in assay [1] (setting [23]) it was 104%. In addition, the nuclei count, normalised was 107% in assay [1] (setting [24]); 108% in assay [1] (setting [25]); 110% in assay [1] (setting [26]); 100% in assay [1] (setting [27]); 63.4% in assay [1] (setting [28]); 55% in assay [1] (setting [29]). The nuclei count, normalised was found to be 52.6% in assay [1] (setting [30]), 44.1% in assay [1] (setting [11]), 48.4% in assay [1] (setting [31]) and 43.1% in assay [1] (setting [7]). Also, the p53-positive nuclei, normalised in assay [2] (setting [32]) was 0.0337% (inactive); in assay [2] (setting [33]) it was -0.251% (inactive); in assay [2] (setting [34]), 0.0195% (inactive); in assay [2] (setting [35]), 0.51% (inactive); in assay [2] (setting [36]), 5.45% (inactive); in assay [2] (setting [37]), 37% (active). The p53-positive nuclei, normalised was 48.3% (active) in assay [2] (setting [38]); 55.8% (active) in assay [2] (setting [39]); 56.4% (active) in assay [2] (setting [12]); 64.9% (active) in assay [2] (setting [40]); 64.3% (active) in assay [2] (setting [8]); -0.0555% in assay [2] (setting [41]). For the same compound, the p53-positive nuclei, normalised in assay [2] (setting [42]) was -0.0139%; in assay [2] (setting [43]), -0.119%; in assay [2] (setting [44]) it was 1.05%; in assay [2] (setting [45]), 14.4%; in assay [2] (setting [46]) it was 69.4%; in assay [2] (setting [47]), 85.7%. Further, the p53-positive nuclei, normalised in assay [2] (setting [48]) stood at 93.5%; in assay [2] (setting [13]), 80.8%; in assay [2] (setting [49]), 103%; in assay [2] (setting [9]), 104%.

On to `CCCCCC(=O)/C=C/[C@H]1[C@H](O)CC(=O)[C@@H]1CCCCCCC(=O)O`, for which the nuclei count, normalised in assay [1] (setting [3]) and in assay [1] (setting [4]) was 107% in each case. Moreover, the p53-positive nuclei, normalised in assay [2] (concentration not given here) is -0.0323% (inactive); in assay [2] (setting [5]), -0.0183%.

On to `CCCCCNC(=O)N1CCC2(CC1)Nc1ccccc1N(CC1CC1)C2=O`, for which the nuclei count, normalised is 105% in assay [1] (setting [3]) and 110% in assay [1] (setting [4]). Also, the p53-positive nuclei, normalised in assay [2] (concentration not given here) was -0.23% (inactive); in assay [2] (setting [5]) it was -0.154%.

As for `COc1ccc(N2C(=O)C(=Cc3ccc([N+](=O)[O-])s3)SC2=S)cc1`, the nuclei count, normalised in assay [1] (setting [14]) is 117%; in assay [1] (setting [15]), 113%; in assay [1] (setting [16]), 108%; in assay [1] (setting [17]) it was 110%; in assay [1] (setting [18]), 105%; in assay [1] (setting [19]), 88.7%. Moreover, the nuclei count, normalised in assay [1] (setting [20]) is 69.2%; in assay [1] (setting [21]), 62.1%; in assay [1] (setting [22]) it was 48.5%; in assay [1] (setting [6]) it was 37.6%; in assay [1] (setting [23]), 110%; in assay [1] (setting [24]), 106%. In addition, the nuclei count, normalised was found to be 107% in assay [1] (setting [25]); 104% in assay [1] (setting [26]); 108% in assay [1] (setting [27]); 87.8% in assay [1] (setting [28]); 59.1% in assay [1] (setting [29]); 49.4% in assay [1] (setting [30]). The nuclei count, normalised in assay [1] (setting [31]) was found to be 31.9%; in assay [1] (setting [7]), 24.4%. Besides, the p53-positive nuclei, normalised was 0.221% (inactive) in assay [2] (setting [32]); 0.0846% (inactive) in assay [2] (setting [33]); 0.192% (inactive) in assay [2] (setting [34]); -0.0302% (inactive) in assay [2] (setting [35]); 0.353% (inactive) in assay [2] (setting [36]); 5.11% (inactive) in assay [2] (setting [37]). In addition, the p53-positive nuclei, normalised in assay [2] (setting [38]) was 28.8% (inactive); in assay [2] (setting [39]), 38.4% (inactive); in assay [2] (setting [40]) it was 79.8% (active); in assay [2] (setting [8]), 117% (active); in assay [2] (setting [41]) it was -0.0612%; in assay [2] (setting [42]), 0.0572%. The p53-positive nuclei, normalised in assay [2] (setting [43]) came out at 0.0046%; in assay [2] (setting [44]), 0.00591%; in assay [2] (setting [45]), 0.0741%; in assay [2] (setting [46]), 5.3%; in assay [2] (setting [47]), 28.7%; in assay [2] (setting [48]), 41.6%. Moreover, the p53-positive nuclei, normalised in assay [2] (setting [49]) turned out to be 85.9%; in assay [2] (setting [9]), 121%.
